Compound activity (PubChem)
OTUD3 inh = inhibitors of human OTUD3 deubiquitinase. Q5T2D3. AID 1645858. inhibition, % at 25 µM. purified OTUD3, Ub-rhodamine fluorescence, 2 h. hit rate 0.7% among 47,000
USP28 block = inhibitors of human USP28 deubiquitinase | purified USP28, Ub-rhodamine cleavage fluorescence, 30 min | inhibition, % at 25 µM | AID 1645857 | hit rate 3% among 47,000 | Q96RU2
USP30 block = blocks human USP30 ubiquitin-rhodamine cleavage; Q70CQ3; purified USP30, Ub-rhodamine cleavage fluorescence; hit rate 5.3% among 47,000; AID 1645860; inhibition, % at 25 µM
Target sequence (Q70CQ3 whole entry, looked up): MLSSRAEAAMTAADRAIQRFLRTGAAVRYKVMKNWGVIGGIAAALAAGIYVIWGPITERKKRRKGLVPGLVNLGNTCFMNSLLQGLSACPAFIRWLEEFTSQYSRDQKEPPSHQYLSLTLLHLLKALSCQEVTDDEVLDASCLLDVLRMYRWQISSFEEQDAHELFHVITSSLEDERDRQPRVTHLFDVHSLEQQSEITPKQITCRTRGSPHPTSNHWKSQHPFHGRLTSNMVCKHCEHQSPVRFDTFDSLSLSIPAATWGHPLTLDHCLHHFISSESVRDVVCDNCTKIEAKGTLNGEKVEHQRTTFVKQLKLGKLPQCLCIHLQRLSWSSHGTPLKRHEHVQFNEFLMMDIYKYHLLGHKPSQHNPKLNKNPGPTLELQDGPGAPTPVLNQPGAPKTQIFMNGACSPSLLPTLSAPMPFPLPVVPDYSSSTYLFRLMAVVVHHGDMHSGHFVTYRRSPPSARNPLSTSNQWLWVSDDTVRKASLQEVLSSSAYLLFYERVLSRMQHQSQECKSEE
USP17 block = inhibitors of human USP17 deubiquitinase. inhibition, % at 50 µM. hit rate 6.5% among 47,000. purified USP17, Ub-rhodamine cleavage fluorescence, 3 h. AID 1645855. A8MUK1
* = called active by the depositor; . = not tested or not shown. This is a sample that favours compounds with a hit; in the whole collection about 12% have one here. Cut-off read from the data, not from the text of the source: active = inhibition above about 30%; inactive = the rest.

SMILES | OTUD3 inh | USP28 block | USP30 block | USP17 block
Cc1cc(C)n2nc(CNc3cccc(Cl)c3)nc2n1 | 3 | 73* | 10 | 11
Cc1c(S(=O)(=O)NC2CCCCNC2=O)sc2ccc(Cl)cc12 (stereo not drawn) | 2 | 6 | 10 | 51*
O=C(COc1ccccc1-c1nnc(-c2ccccc2)o1)Nc1ccccc1F | 1 | 0 | 26 | 46*
CCc1cc(=O)n(CC(=O)Nc2cccc(F)c2)c(N2CCOCC2)n1 | 6 | 2 | 17 | 9
Cc1cccc(NC(=O)Cn2c(-n3nc(C)cc3C)nc3c(c2=O)CCC3)c1 | -2 | 0 | 2 | 37*
O=S(=O)(Cc1nnc(-c2ccccc2C(F)(F)F)o1)c1ccc(Cl)cc1 | -4 | -11 | -2 | 68*
Cc1ccc2c(NCc3ccc4c(c3)OCO4)c(-c3nc(C)no3)cnc2n1 | 7 | 43* | -78 | 36*
CC(=O)N1CCOc2cc(S(=O)(=O)N3CCCC3c3cc(C)no3)ccc21 (stereo not drawn) | 19 | 52* | 20 | 7
Cc1noc(-c2csc(C(=O)NCc3ccc(F)c(Cl)c3)n2)n1 | 12 | 19 | 0 | 10
O=C(Cn1ncc2c(N3CCCCCC3)ncnc21)NCc1ccccc1 | 16 | 26 | 70* | 29
CCC(C)N1CNc2c(c(=O)[nH]c(=O)n2Cc2ccco2)C1 (stereo not drawn) | 13 | -4 | 39* | .
CC(NC(=O)CSc1nnc(C2CC2)n1Cc1ccccc1)c1ccco1 (stereo not drawn) | 3 | -4 | -54 | 1
COc1cccc(Cc2nc(-c3cn(-c4ccccc4)nn3)no2)c1 | -15 | -30 | -59 | -4
NC(=O)c1cc(S(=O)(=O)NCc2ccc3c(c2)OCO3)cs1 | 5 | 2 | 12 | 2
O=C1CCCC[C@]2(CN(C(=O)c3ccc(-n4cccn4)nc3)C[C@H]2c2ccc(F)cc2)N1 | 14 | 10 | 33* | -9
O=C(CSCc1nc(-c2ccc(Cl)cc2)no1)Nc1ccccc1F | 3 | -7 | 9 | 14
Cc1cc(C(=O)N[C@H]2[C@H](O)[C@H](O)C[C@@H]2c2ccccc2C)no1 | -4 | -10 | -1 | 2
c1ccc(Cc2nnc(N3CCOCC3)c3ccccc23)cc1 | 14 | 34* | 26 | 13
COc1cc2c(cc1OC)-c1cc(Nc3ccc(Br)cc3)nc(=O)n1CC2 | -5 | 23 | 53* | 25
COc1ccc(NC(=O)CN2C(=O)CC(c3ccccc3)S(=O)(=O)c3ccccc32)cc1 (stereo not drawn) | 24 | 14 | 24 | 31*
Cn1cc(C(=O)NCc2ccc3c(c2)OCO3)c(S(=O)(=O)N2CCCCCC2)n1 | 6 | 3 | -7 | -7
COc1ccccc1NC(=O)CCNc1cc(C)nc2nc(-c3cccnc3)nn12 | 15 | 7 | 21 | 19
CCCN1C(=O)COc2ccc(-c3noc(C4CCCO4)n3)cc21 (stereo not drawn) | -5 | 0 | -2 | -7
N#Cc1cccc(NC(=O)Nc2cccn(Cc3ccc(F)cc3)c2=O)c1 | 4 | 74* | 38* | 74*
CN(c1nccc(N2CCN(C(=O)c3cccc(S(C)(=O)=O)c3)CC2)n1)C1CCCCC1 | 0 | -3 | 0 | 0
SMILES | OTUD3 inh | USP28 block | USP30 block | USP17 block
N#Cc1ccc(-c2ccccc2Cl)nc1Oc1ccc(F)cc1 | -1 | 16 | 4 | -4
Cc1ccc(Oc2ccccc2NC(=O)CSc2nc(N)nc(N)n2)cc1 | -14 | -7 | -108 | 43*
O=C1CO[C@H]2CN(c3ncccn3)C[C@H]2N1CC1CC1 | 0 | 14 | -13 | -1
CCC1(CC)Oc2ccc(C(=O)CCN(C)C)cc2O1 | 27 | 14 | 35* | 7
Cc1ccc(S(=O)(=O)c2cnc(-c3ccccc3)nc2Oc2ccc(Cl)cc2C)cc1 | 16 | 9 | 24 | 12
Cc1ccc(NC(=O)CCc2ccc3nc[nH]c3c2)c(C)c1 | -6 | -7 | 10 | -8
O=C(CN1CCN(C(=O)Cn2ccc3ccc(F)cc32)CC1)N1CCCCCC1 | 7 | 6 | 1 | 6
Cc1ccc(CNC(=O)c2cc(-c3ccccc3)nn2-c2ccccc2)cc1 | 17 | 17 | 34* | 22
O=C(Cc1ccccc1F)Nc1nc(-c2ccco2)c(-c2ccco2)s1 | 58* | 43* | -111 | .
COc1cc(C(=O)NC(Cc2ccccc2)c2nc3ccccc3[nH]2)cc(OC)c1OC (stereo not drawn) | 13 | 11 | 66* | 3
O=c1ccc(-c2cc3ccccc3o2)cn1Cc1ccccc1-c1ccccc1 | 46* | 62* | -86 | 48*
COc1ccc(-n2c(SCC(=O)Nc3cc(Cl)ccc3C(=O)O)nc3ccccc3c2=O)cc1Cl | 0 | . | . | 93*
CC1(c2ncc(CNC(=O)c3ccn[nH]3)cn2)CCCCO1 (stereo not drawn) | 0 | 5 | -3 | 0
O=C(NCCc1ccccc1)N1CC[C@@H]2CN(Cc3ccncc3)S(=O)(=O)[C@@H]2CC1 | -5 | -1 | -8 | -10
CC1CCN(S(=O)(=O)c2ccc(C(=O)Nc3ccc(S(N)(=O)=O)cc3)cc2)CC1 | 0 | 21 | 68* | 10
COc1cc(C(=O)OCc2csc(-c3ccccc3)n2)ccc1OCC(=O)Nc1ccc(F)cc1 | 36* | -2 | -66 | 49*
O=C(COc1ccc(F)cc1)Nc1cnc(-c2cccc(Cl)c2)nc1 | -38 | -84 | -247 | -64
COc1cccc(NC(=O)N2CCN(c3ncccc3C(F)(F)F)CC2)c1 | 11 | 42* | 11 | 4
CCOC(=O)N1CCN(S(=O)(=O)c2ccc(F)c(C(=O)Nc3ccccc3Cl)c2)CC1 | 6 | 5 | 36* | 2
O=C(Nc1nccs1)C1c2ccccc2C(=O)N(c2ccccc2)C12CCCCC2 (stereo not drawn) | -3 | -10 | -8 | 34*
O=C(O)c1ccccc1-c1ccccc1C(=O)NCCN1CCNC1=O | 9 | 3 | 10 | 12
Fc1cccc(Cc2nc(-c3ccc4nncn4c3)no2)c1 | -5 | . | . | -3
NS(=O)(=O)c1ccc(CCNC(=O)c2nc(-c3ccccc3)n(-c3ccccc3)n2)cc1 | -10 | -5 | -27 | -9
Cc1ccc(C)c(NC(=O)CCc2c(C)nn(-c3cc(N4CCOCC4)ncn3)c2C)c1 | 8 | 6 | 34* | 20
COc1ccc(-c2noc(-c3ccc(N4CCC5(CC4)OCCO5)nc3)n2)cc1 | 13 | 9 | 34* | 15
SMILES | OTUD3 inh | USP28 block | USP30 block | USP17 block
CN1CC(NC(=O)/C=C/c2ccc3c(c2)OCO3)CC1=O (stereo not drawn) | 1 | 0 | -2 | -6
Cc1cc(=O)n(CC(=O)NCc2ccc(Cl)cc2)c(N2CCOCC2)n1 | 9 | 8 | 19 | 3
Cc1ccc(S(=O)(=O)N(C)c2ccccc2C(=O)NCc2ccc3c(c2)OCO3)cc1 | -1 | -9 | 3 | -9
COc1ccccc1CNC(=O)CCCCn1c(=O)c2ccccc2n(Cc2ccccc2C#N)c1=O | 22 | 21 | 27 | 65*
Nc1nc(N2CCN(c3ccc([N+](=O)[O-])cc3)CC2)n[nH]1 | 7 | 7 | 14 | 27
Cc1cc(N2CCN(c3ncccn3)CC2)nc2ccc(NC(=O)C3CCC(C(C)(C)C)CC3)cc12 (stereo not drawn) | -6 | 0 | 0 | 2
CCc1nnc(NC(=O)Cn2ncc3c(=O)oc4ccc(C)cc4c32)s1 | 3 | 9 | 23 | 31*
O=C(c1ccc2c(c1)OCO2)N1CCn2c(nnc2-c2cncc(Br)c2)C1 | 8 | -3 | 2 | -27
